# Screen size: about 2,200 compounds; about 480 (22%) were called active. These entries were drawn from the full list. Potency and affinity values are given separately. Values without a mark were called inactive. How the calls were made is not given here.
# Test: S. Typhimurium GFP fluorescence modified counterscreen for PhoP regulon inhibitor project dose response (AID 1981);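 further: 0% = induced DMSO wells and 100% = uninduced wells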
# Settings: 4 h; series mostly up to 150 µM; inhibition: at the top concentration
row,Structure (SMILES),inhibition
1,O=C1CC(c2ccco2)CC(O)=C1C=Nc1cc(Cl)cc(Cl)c1 (configuration not stated),4.95%
2,Cc1cccc(NC(=O)c2cc(N3C(=O)CCC3=O)ccc2Cl)n1,-10.7%
3,Cc1oc(CC(C)C)c(CN2CCCC2)c1C(=O)O,3.44%
4,Cn1ncc(N=Cc2ccccc2O)c1C(=O)Nc1ccccc1,-4.37%
5,O=C(Cc1cccs1)Nc1nc2c(s1)CCCC2,-17.5%
6,Cn1cccc1C1NC(=O)c2c(sc3c2CCC(C(C)(C)C)C3)N1 (configuration not stated),5.09%
7,Cc1c(NS(=O)(=O)c2ccc(N(C)C3CCCCC3)c([N+](=O)[O-])c2)c(=O)n(-c2ccccc2)n1C,8.27%
8,CCCCOc1ccc(NC(=O)Nc2nnc(C)s2)cc1,-0.03%
9,COc1cccc2[nH]c3c(N4CCN(Cc5ccc6c(c5)OCO6)CC4)ncnc3c12,11.1%
10,O=C(NCc1cccs1)Nc1cccs1,-6.17%
11,O=C(c1cccc(S(=O)(=O)N2CCOCC2)c1)N1CCCC1,-6.02%
12,O=C1C2CCCN2c2ccc(S(=O)(=O)N3CCOCC3)cc2N1Cc1ccccc1F (configuration not stated),8%
13,Cc1ccc(/C=C/C(=O)c2ccccc(=O)c2O)cc1C,15.5%
14,O=C(CSc1nncs1)Nc1ccc2c(c1)OCCO2,-10.3%
15,Cc1cccc(C)c1Nc1nnc(SCC(=O)Nc2sccc2C#N)s1,-5.47%
16,COc1ccccc1N1CCN(C/C(O)=C(\C#N)c2nc(-c3ccccc3)cs2)CC1,38.2%

row,Structure (SMILES),inhibition
1,COc1ccc(C(=O)Oc2c(CN3CCOCC3)cc(Cl)c3cccnc23)cc1,-4.17%
2,COc1ccc(CN2CCOCC2)cc1Br,-4.59%
3,O=C(CCN1CCN(c2ccc(F)cc2)CC1)Nc1ccccc1F,-7.81%
4,Cc1sc(NC(=O)c2ccco2)c(CN2CCN(c3ccc(F)cc3)CC2)c1C,-1.58%
5,CNc1ncc(Cc2ccccc2)s1,-5.18%
6,COC(=O)c1[nH]c2ccc(C)cc2c1NC(=O)Nc1ccc(OC)cc1,15.2%
7,CC(=O)Nc1ccc(S(=O)(=O)N2CCC(n3cnc4cc(F)ccc43)CC2)cc1,-8.65%
8,CC(=O)c1c(C)n([O-])c2ccccc2[n+]1=O,1.77%
9,O=C(CSc1nc2[nH]ncc2c(=O)[nH]1)N1CCCCC1,-11.2%
10,Cc1ccc2nc(C(F)OC(F)(F)F)[nH]c2c1 (configuration not stated),-19.4%
11,Nc1cccc(-c2nc3ccc(N)cc3s2)c1,22.6%
12,O=[N+]([O-])/C=C/c1cc2ccccc2[nH]1,32.9%
13,CCN(CC)CCN(Cc1cc2cc3c(cc2[nH]c1=O)OCCO3)C(=O)NC1CCCCC1,-14.5%
14,c1ccc(Oc2cc(-c3ccccc3)ncn2)cc1,2.31%
15,COc1ccc(CN2C(=O)Cc3c2nc(N)c2c(N)nc(N4CCCCC4)c(C#N)c32)cc1,25.6%
16,C=COC(=O)CSc1snc(SCC(=O)OC)c1C#N,-13%

# From PubChem BioAssay AID1981 (Southern Research Specialized Biocontainment Screening …, 2009)
